High-throughput results as filed in PubChem BioAssay.
In the library only some 0.96% were active in any assay of this set; here they are far more common.
FAK blocker: blocks human focal adhesion kinase activity; biochemical FAK kinase activity assay; 97,000 tested, 0.84% active; inhibition, %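 (tested at 7 µM)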; Q05397
Mac1 fbg inh: inhibitors of human CD11b/CD18 binding to fibrinogen. P05107+P11215. K562 CD11b/CD18 adhesion to fibrinogen, ATPlite luminescence; Mn2+ added to activate the integrin. inhibition, % at 10 µM. 93,000 tested, 0.54% active;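 active means primary inhibition of 50% or more at 10 µM, then 40% or more on retest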
TNAP act DEA: human TNAP activation, intermediate phosphate acceptor. P05186. activation factor at 20 µM. 64,000 tested, under 10 active. purified TNAP, CDP-star luminescence, 100 mM DEA, 30 min; stronger effect = higher value; scale: 0 levamisole-inhibited, 1 vehicle-only enzyme;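 active means activation factor of at least 2 at 20 µM, relative to controls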
CD11b adhes enh: CD11b/CD18-fibrinogen binding enhancement. P05107+P11215. K562 CD11b/CD18 adhesion to fibrinogen, ATPlite luminescence. activation, % at 10 µM. 93,000 tested, 0.07% active. AID 1499;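 active means 10 µM primary screen giving 50% or more activity, confirmed by 40% or more on retest at that dose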
Phagocyt inh: macrophage phagocytosis inhibition | J774A.1 macrophage IgG-bead phagocytosis, imaging | inhibition, % at 5 µM | 110,000 tested, 0.07% active | AID 1029;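 active means inhibition above the mean of the plate negative controls plus 5 SD, cut at about 13% in these data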;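 further: phagocytic index as fraction of beads internalized from green versus red external bead signal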
FAK inh conf: confirmation of human focal adhesion kinase (FAK) inhibitors; shares compounds with FAK blocker; FAK kinase biochemical inhibition assay; inhibition, % at 7 µM; 750 tested, 28% active; AID 794
Hits are given with their value; 0 = inactive; - = not tested or not shown. Unless noted, no stated cut-off is given here; in the data, active means inhibition above about 19%; inactive means the rest.

SMILES	FAK blocker	Mac1 fbg inh	TNAP act DEA	CD11b adhes enh	Phagocyt inh	FAK inh conf
CCCCn1c(C)c(C(=O)O)c2cc(OC)ccc21	32	0	0	0	0	0
N#Cc1ccccc1Cn1cc(C(=O)c2ccccc2F)c2ccccc21	-	0	-	0	0	-
CCCCn1c(O)c(/C(CC)=N/N2CCCCC2c2cccnc2)c(=O)[nH]c1=S (stereo not given)	-	-	-	-	0	-
CC(C)CNC(=O)c1c(N)n(Cc2ccc3c(c2)OCO3)c2nc3ccccc3nc12	31	0	-	0	0	0
Cc1ccc2cccc(OC(=O)N3CCCC3)c2n1	0	0	0	0	0	-
CCCCNC(=O)c1c(N)n(CCCOC)c2nc3ccccc3nc12	-	0	0	0	0	-
O=c1c2ccccc2[se]n1-c1ccccc1	-	-	0	-	-	-
COc1ccc(Cn2c(N)c(C(=O)NCc3ccco3)c3nc4ccccc4nc32)cc1OC	34	0	0	0	0	0
C=CCC1(CN2CCCCCC2=O)C(=O)NC(=O)NC1=O	0	0	0	0	0	-
Nc1c(C(=O)NC2CCCC2)c2nc3ccccc3nc2n1CC1CCCO1 (stereo not given)	36	0	0	0	0	0
CC(C)CCn1c(N)c(C(=O)NCc2cccs2)c2nc3ccccc3nc21	23	0	-	0	0	0
COCCNC(=O)c1c(N)n(CCC(C)C)c2nc3ccccc3nc12	26	0	-	0	0	0
CCN(CC)CCCN=Cc1c(O)n(Cc2ccc(F)cc2)c(=O)[nH]c1=O	0	0	0	0	0	-
COc1ccc2c(c1)c(C(=O)O)c(C)n2CC(C)C	0	0	0	0	0	-
Cc1nc2c(=O)n(C)c(=O)nc-2n(C)n1	68	-	-	-	-	-
COc1ccc(NP(=O)(Nc2ccc(OC)cc2)Oc2ccccc2)cc1	-	0	-	0	0	-
Cc1cc(OCC(=O)Nc2c(C)n(C)n(-c3ccccc3)c2=O)c2c3c(c(=O)oc2c1)CCC3	-	0	0	0	0	-
COc1ccc(P2(=O)Nc3ccccc3N2)cc1	40	-	0	-	-	0
C=CCN(CC=C)Cc1c[nH]c2ccccc12	0	0	0	0	0	-
Cc1nn(Cc2ccccc2)c(Cl)c1C(=O)NC1CCCc2ccccc21 (stereo not given)	-	0	-	0	0	-
O=C(Oc1c(Cl)cc(Cl)c2ccccc12)N1CCCCC1	0	56	-	0	0	-
CC1CCN(S(=O)(=O)c2ccc(NN=C(C#N)C#N)cc2)CC1	0	98	-	0	0	-
COc1cc2c(cc1OC)C(C(=O)N(C)C1CCCCC1)C1CCCCN1C2=O (stereo not given)	-	-	-	-	0	-
CCN(CC)CCN=Cc1c(O)n(Cc2ccccc2)c(=O)[nH]c1=O	0	0	-	0	104	-
O=C1C(=O)c2ccccc2-c2ccccc21	59	60	-	0	0	59
O/N=C/c1c[nH]c2ccccc12	38	0	0	0	0	0
